Experimental findings from PubChem BioAssay (NCATS) are described below.

Holding throughout (assay): Cytotoxic Profiling of Annotated Libraries Using Quantitative High-Throughput Screening (AID 1296008); also: nearly all actives have a fitted effect of over 60% in size
What all share (details): Five cell lines viability, CellTiter-Glo ATP luminescence, 48-72 h; max response: active compounds read low

One test relates to CRL-7250. The method in brief: (§1)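 Compounds were pin-transferred onto cells and incubated 48 or 72 hr at 37 degree Celsius, 95% humidity. CellTiter-Glo was added, plates sat 10 min at room temperature, then ATP-coupled luminescence was imaged as the viability read-out.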
For the next test, the system named is HEK293. Put shortly:
as §1

The subject of another test is HaCat. The method in brief: as §1
The next test relates to KB-3-1. The method in brief:
as §1

A further test relates to NIH3T3. The method in brief:
as §1

Results filed as inconclusive are left out. Values without a mark were called inactive. Calls of active or inactive are those of the source. Calls follow the shape of the dose curve; as a rule, active = well fitted inhibition curve with a large enough effect; inconclusive = small, poorly fitted or top-dose-only effect; inactive = flat fitted curve, though single readings scatter.
% is scaled to controls: 0 for no effect and ±100 for the full control effect; potency is read from the fitted curve at half-maximal effect.

In the case of `CC(=O)O[C@@](C)(C(=O)/C=C/C(C)(C)O)[C@H]1[C@H](O)C[C@@]2(C)[C@@H]3CC=C4[C@@H](C=C(O)C(=O)C4(C)C)[C@]3(C)C(=O)C[C@]12C`, the Potency is 2.82 µM (active) in the test with CRL-7250, 5.63 µM (active) with HEK293, 1.42 µM (active) in the test on HaCat and 1 µM (active) in the test on KB-3-1.
Regarding `COc1cc2ncnc(Nc3cccc(O)c3)c2cc1OC`, the call in the test with CRL-7250 and in the test with KB-3-1 was inactive. Also, in the test with HEK293, the max response is -2.36%. Further, the Potency in the test on HaCat was 4.61 µM (active).
For `N#CC(c1ccnc(OCc2ccc(CN3CCOCC3)cc2)n1)c1nc2ccccc2s1` (configuration not stated), the result in the test with CRL-7250 was inactive. Also, in the test with HEK293, the Potency is 5.17 µM (active). The max response is 0.847% in the test with HaCat and -18.3% in the test with KB-3-1.
For the molecule `CN(C)C/C=C/C(=O)Nc1cc2c(Nc3ccc(F)c(Cl)c3)ncnc2cc1OC1CCOC1` (configuration not stated), the Potency was 11.6 µM (active) in the test with CRL-7250, 5.8 µM (active) in the test with HEK293, 0.517 µM (active) in the test on HaCat and 5.17 µM (active) in the test with KB-3-1.
Consider `C=C1C(=O)OC2CC(C)=C(C(C)CCCO)C(O)C12` (configuration not stated), for which the outcome in the test with CRL-7250 and in the test with KB-3-1 was inactive. The max response in the test on HEK293 is -3.2%; in the test on HaCat, -11.4%.
Regarding `CCCCNc1ccc(-c2ccc(CN3CCOCC3)cn2)c(NC2CCC(O)CC2)c1` (configuration not stated), the call with CRL-7250 was inactive. Besides, the max response in the test with HEK293 was -7.2%; in the test with HaCat it was -2.49%; in the test on KB-3-1, -18.8%.
Turning to `Cc1nc(NC(=O)N2CCCC2C(N)=O)sc1-c1csc(C(C)(C)C)n1` (configuration not stated), the max response with CRL-7250 is -8.95%; in the test on HEK293 it was -25.9%. The Potency in the test on HaCat is 5.17 µM (active). The molecule was called inactive with KB-3-1.
Consider `CC[C@]12C=CCN3CC[C@@]4(c5cc([C@@]6(C(=O)OC)C[C@H]7C[C@@H](C(C)(F)F)CN(Cc8c6[nH]c6ccccc86)C7)c(OC)cc5N(C)[C@H]4[C@@](O)(C(=O)OC)[C@@H]1OC(C)=O)[C@@H]32`, for which the results for the Potency in the test on CRL-7250, in the test with HEK293 and with KB-3-1 were 0.485 µM (active), 0.172 µM (active) and 0.137 µM (active), respectively. Further, the result in the test on HaCat was inactive.
Regarding `O=C(O)c1cc2cccc([N+](=O)[O-])c2[nH]1`, the max response is -12.6% in the test on CRL-7250, 2.87% with HEK293, -11.1% in the test with HaCat and 5.58% in the test with KB-3-1.
Regarding `N#Cc1ccc2[nH]cc(CCCCN3CCN(c4ccc5oc(C(N)=O)cc5c4)CC3)c2c1`, the max response was -7.54% in the test with CRL-7250, -11.5% in the test with HaCat and -15.8% with KB-3-1. Besides, the Potency in the test on HEK293 is 8.2 µM (active).
`CC1=C(C(=O)O)/C(=C/CO[C@@H]2O[C@H](COC(=O)/C=C/c3ccc(O)cc3)[C@@H](O)[C@H](O)[C@H]2O)C(O)C1` (some centres not stated): the max response in the test on CRL-7250 was 0.839%; with HEK293, 1.96%; with HaCat, -4.87%; in the test with KB-3-1, 2.44%.
With `CC(=O)O[C@@H]1[C@@H](O)[C@H](O[C@H]2CC[C@]34C[C@]35CC[C@]3(C)[C@@H]([C@@]6(C)CC[C@@H](C(C)(C)O)O6)[C@@H](O)C[C@@]3(C)[C@@H]5C[C@H](O[C@@H]3O[C@H](CO)[C@@H](O)[C@H](O)[C@H]3O)[C@H]4C2(C)C)OC[C@H]1O`, the max response with CRL-7250 is 1.83%; with HEK293, -2.54%. For the same molecule, the outcome in the test on HaCat and in the test with KB-3-1 was inactive.
As to `COc1cccc(-c2cc(NCc3ccc4c(c3)OCO4)nc(N)n2)c1`, the Potency is 0.92 µM (active) in the test with CRL-7250, 0.184 µM (active) in the test on HEK293 and 0.231 µM (active) with KB-3-1. Moreover, the max response in the test on HaCat is -46.3%.
With `FC(F)(F)c1cc(-c2ncn(/C=C\c3nnco3)n2)cc(C(F)(F)F)c1`, the values for the max response in the test on CRL-7250, with HaCat and with KB-3-1 were -13.3%, -20% and -19.3%, respectively. In the test with HEK293, the Potency was 3.26 µM (active).
For the molecule `COC(=O)CCSCc1ccc(-c2onc(C)c2NC(=O)OC(C)c2ccccc2Cl)cc1` (configuration not stated), the max response was -4.23% in the test on CRL-7250, -7.48% in the test on HEK293 and -24.6% in the test on HaCat. Also, in the test on KB-3-1, the result was inactive.
Consider `COc1ccc2nc(S(=O)(=O)Cc3ncc(C)c(OC)c3C)[nH]c2c1`, for which the figures for the max response in the test with CRL-7250, in the test with HaCat and in the test on KB-3-1 were -21.3%, -8.8% and -6.6%, respectively. Besides, the Potency in the test on HEK293 was 16.4 µM (active).
Regarding `COc1cc(C)c(C(=O)Oc2cc(C)c(C(=O)Oc3cc(C)c(C(=O)NC(C)C(=O)O)c(O)c3)c(O[C@@H]3O[C@H](CO)[C@@H](O)[C@H](O)[C@H]3OC(C)=O)c2)c(OC)c1` (some centres not stated), the max response with CRL-7250 was -13.8%; with HEK293, -3.13%; with HaCat, -13.9%; in the test with KB-3-1 it was -6.88%.
On to `CO[C@H]1/C=C\O[C@@]2(C)Oc3c(C)c(O)c4c(O)c(c5c(nc6cc(C)ccn65)c4c3C2=O)NC(=O)/C(C)=C\C=C/[C@H](C)[C@H](O)[C@@H](C)[C@@H](O)[C@@H](C)[C@H](OC(C)=O)[C@@H]1C`, for which the max response with CRL-7250 is -2.8%; with HEK293, -17.1%; in the test on HaCat it was -2.81%; in the test with KB-3-1, 9.37%.
Turning to `CC(=O)O[C@@H]1c2c(C)coc2C(=O)[C@@]23O[C@@H]2CC[C@H](C)[C@@]13C`, the max response is 3.98% in the test on CRL-7250; 2.56% in the test with HEK293; -14.6% with HaCat; 9.51% in the test with KB-3-1; 4.3% with NIH3T3.
On to `CC(=O)O[C@@H]1c2c3c(cc(O)c2C(=O)O[C@@H]1C)O[C@@]1(C)[C@@H](O)C[C@H]2C(C)(C)C(=O)C=C[C@]2(C)[C@@H]1C3`, for which the max response with CRL-7250 is -27.6%; in the test with HEK293, -27.5%; in the test with HaCat it was 3.68%; in the test with NIH3T3 it was -3.36%. In addition, in the test on KB-3-1, the call was inactive.
Regarding `CC1=C(C(=O)O)/C(=C\CO[C@@H]2O[C@H](CO)[C@@H](O)[C@H](O)[C@H]2O)C(OC(=O)/C=C/c2ccc(O)cc2)C1` (some centres not stated), the max response with CRL-7250 is -18%; in the test with HEK293 it was 0.858%; in the test with HaCat, -26%; in the test on KB-3-1, 8.61%; in the test with NIH3T3 it was -19.1%.
